The text below walks through data of the supplement of paper PMC7156485.

Several values for one entry are separate records, joined by “and”; a condition that tells them apart may be missing. Identical values can stand only once. Values without a mark were called inactive.
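Also: TDF is a line of transformed human dermal fibroblasts of mesenchymal origin.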

The assay deals with HCC1569. Description: H1.0 immunofluorescence intensity relative to DMSO (% of DMSO); higher = stronger H1.0 induction, active = 140 or more. The conditions noted are these: concentration: 10 µM; 24 h. The method in brief:
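HCC1569 and TDF cells (800 per well, 384-well plates, RPMI with 10% FBS) were treated with compounds at 10 µM for 24 h at 37 °C, in triplicate. Cells were fixed in 3.7% formaldehyde and stained with a rabbit anti-H1.0 antibody, an AlexaFluor 647 secondary and DAPI; six fields per well were imaged at ×10. H1.0 nuclear intensity or cell number is expressed as percent of the plate DMSO control, taking the median of replicates. HCC1569 values were smoothed for positional effects.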
Take `CON=C(C(=O)NC1C(=O)N2C(C(=O)[O-])=C(CSc3nc(=O)c([O-])nn3C)CSC12)c1csc(N)n1.[Na+].[Na+]` (centres undefined) [Ceftriaxone sodium]: the H1.0 immunofluorescence intensity is 94.
For `C1COC(NC(C2CC2)C2CC2)=N1` [Rilmenidine hemifumarate] the value was 107; for `CCN(Cc1ccncc1)C(=O)C(CO)c1ccccc1` (centres undefined) [Tropicamide], 100.
The figure for `Cn1c(=O)c(-c2c(Cl)cccc2Cl)cc2cnc(Nc3ccc(N4CCOCC4)cc3)nc21` is 88.3; for `CCN1CCN(C(=O)NC(C(=O)NC2C(=O)N3C2SC(C)(C)C3C(=O)O)c2ccccc2)C(=O)C1=O` (centres undefined) [Piperacillin] it is 119.
For `O=C(NCCNCC(O)COc1ccc(O)cc1)N1CCOCC1.O=C(O)C=CC(=O)O` (centres undefined) [Xamoterol hemifumarate] the value was 109.
In the case of `C[C@H](N[C@@H](CCc1ccccc1)C(=O)O)C(=O)N1CCC[C@H]1C(=O)O.O.O`, the H1.0 immunofluorescence intensity was 109.
For `CN(C)CCn1cc(S(=O)(=O)c2cccc(F)c2)c2cccnc21` the value was 111; for `Cc1cccc(-c2[nH]c(C(C)(C)C)nc2-c2ccc3c(c2)OCO3)n1.Cl` [TGF-b RI Inhibitor III], 122; for `CCC(CO)Nc1nc(NCc2ccccc2)c2ncn(C(C)C)c2n1` (centres undefined) [Roscovitine], 103.
The figure for `COC1CC(OC2C(C)C(=O)OC(C)C(C)C(OC(C)=O)C(C)C(=O)C3(CO3)CC(C)C(OC3OC(C)CC(N(C)C)C3OC(C)=O)C2C)OC(C)C1OC(C)=O` (centres undefined) [Troleandomycin] is 94.6; for `O=C(O)c1cn(C2CC2)c2cc(N3CCNCC3)c(F)cc2c1=O` [Ciprofloxacin] it is 102.
Turning to `COc1ccc2c3c1OC1CC(O)C=CC31CCN(C)C2` (centres undefined) [Galanthamine], the H1.0 immunofluorescence intensity is 94.8.
The figure for `CCCOc1ccccc1-c1nc2[nH][nH]nc-2c(=O)n1` [Zaprinast] is 104.
For `COc1cc2c(CCNC(C)=O)c[nH]c2cc1O` [6-Hydroxymelatonin] the value was 94; for `Cn1c(=O)c2[nH]cnc2n(C)c1=O` [Theophylline], 103; for `CCN(CC)CCCCN1c2ccccc2Oc2ccc(Cl)cc21.Cl` [Akt Inhibitor X], 150 (active).
For `NCCCC(=O)O` the value was 96.5; for `CCCCCCCCC=CCCCCCCCCC(=O)O` [10(E)-Nonadecenoic acid], 101; for `CC(=O)SC1CC2=CC(=O)CCC2(C)C2CCC3(C)C(CCC34CCC(=O)O4)C12` (centres undefined) [Spironolactone], 104.
On to `COc1ccccc1Oc1c(NS(=O)(=O)c2ccc(C(C)(C)C)cc2)nc(-c2ncccn2)nc1OCCO` [Bosentan], for which the H1.0 immunofluorescence intensity is 107.
As to `O=C(O)c1ccc(-c2c[nH]c3ncc(-c4ccccc4)cc23)cc1C1CCCC1`, the H1.0 immunofluorescence intensity was 152 (active) and 146 (active).
Consider `COc1ccc2nc(S(=O)Cc3ncc(C)c(OC)c3C)[nH]c2c1` (centres undefined) [Omeprazole], for which the H1.0 immunofluorescence intensity is 111.
For `O=C(NCCO)c1cccc(-c2cc(Nc3ccc(OC(F)(F)F)cc3)ncn2)c1` the value was 119.
`CC(C)c1cc(/C=C(\C#N)C(=O)NCCCc2ccccc2)cc(C(C)C)c1O`: the H1.0 immunofluorescence intensity was 141 (active).
Consider `N[C@H](CO)C(=O)O` [D-Serine], for which the H1.0 immunofluorescence intensity is 102.
For `CC(=O)c1ccc2c(c1)[C@H](NC(=O)c1ccc(F)c(Cl)c1)[C@H](O)C(C)(C)O2` the value was 99.5; for `CC(=O)O.NC(N)=NN=Cc1c(Cl)cccc1Cl` [Guanabenz acetate], 97.8.
On to `CCCCS(=N)(=O)CCC(N)C(=O)O` (centres undefined) [Buthionine sulfoximine], for which the H1.0 immunofluorescence intensity is 92.6.
On to `O=C(/C=C/c1cccnc1)NCCCCC1CCN(C(=O)c2ccccc2)CC1`, for which the H1.0 immunofluorescence intensity was 90.3.
Regarding `CC(N)=O` [Acetamide], the H1.0 immunofluorescence intensity is 106.
The figure for `O=C1OC(CN2CCOCC2)CN1/N=C/c1ccc([N+](=O)[O-])o1` (centres undefined) is 104; for `N[C@@H](COP(=O)(O)O)C(=O)O` [O-Phospho-L-serine] it is 96.7.
The figure for `CNC1C(O)C(NC)C2OC3(O)C(=O)CC(C)OC3OC2C1O.Cl.Cl` (centres undefined) [Spectinomycin.2HCl] is 100.
For `CS(=O)(=O)O.Cc1ccc(NC(=O)c2ccc(CN3CCN(C)CC3)cc2)cc1Nc1nccc(-c2cccnc2)n1` [Imatinib] the value was 127; for `CCCOc1ccc2nc(NC(=O)OC)[nH]c2c1` [Oxibendazole], 154 (active); for `CN1C(C)(C)CCCC1(C)C.O=C(O)C(O)C(O)C(=O)O` [Pempidine tartrate], 99.4.
As for `CC(C)(C)NCC(O)COc1nsnc1N1CCOCC1.O=C(O)C=CC(=O)O` [(S)-Timolol maleate], the H1.0 immunofluorescence intensity was 97.9.
The figure for `COc1cc2ncc(-c3ccccc3)nc2cc1OC` [Tyrphostin AG 1296] is 111.
